Potency data for 40 compounds are collected here from PubChem BioAssay (Tox21).

Inconclusive results are not listed. Entries that show only a call come without a potency. Activity calls are given as the source filed them. Calls come from the whole dose curve.

Sequence of Acetylcholinesterase (Homo sapiens) (P22303 whole entry, looked up): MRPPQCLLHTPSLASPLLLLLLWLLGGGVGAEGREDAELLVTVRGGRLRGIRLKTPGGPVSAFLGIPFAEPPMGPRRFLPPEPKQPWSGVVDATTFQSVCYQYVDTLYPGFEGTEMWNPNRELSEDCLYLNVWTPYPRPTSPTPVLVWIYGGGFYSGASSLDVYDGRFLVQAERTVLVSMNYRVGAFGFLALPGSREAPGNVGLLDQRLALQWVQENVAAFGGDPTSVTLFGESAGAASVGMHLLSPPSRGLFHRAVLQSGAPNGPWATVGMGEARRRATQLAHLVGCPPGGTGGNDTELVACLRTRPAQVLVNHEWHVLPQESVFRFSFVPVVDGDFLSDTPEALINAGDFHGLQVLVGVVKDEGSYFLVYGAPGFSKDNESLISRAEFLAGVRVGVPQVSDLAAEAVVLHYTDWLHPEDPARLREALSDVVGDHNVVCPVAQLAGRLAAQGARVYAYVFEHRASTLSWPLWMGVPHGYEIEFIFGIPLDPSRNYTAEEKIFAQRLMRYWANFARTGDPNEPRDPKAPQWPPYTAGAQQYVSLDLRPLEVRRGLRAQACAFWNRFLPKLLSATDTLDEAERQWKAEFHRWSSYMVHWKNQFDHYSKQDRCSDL

The assay has as its target Acetylcholinesterase (Homo sapiens) (UniProt P22303). The experiment in a line: Acetylcholinesterase (AChE) small molecule antagonists: colormetric cell-based qHTS assay (AID 1347395). Note: nearly all actives have a fitted effect of over 30% in size. The note with it: SH-SY5Y cells AChE activity, colorimetric (Ellman); series mostly up to 115 µM. The text has this:
National Center for Advancing Translational Sciences [NCATS]
Division of Preclinical Innovation [DPI]
U.S. Environmental Protection Agency [EPA]
National Institutes of Environmental Health Sciences [NIEHS]
National Toxicology Program [NTP]
U.S. Food and Drug Administration [FDA]
Acetylcholinesterase (AChE) is the primary cholinesterase in the body that hydrolyzes a key neurotransmitter, acetylcholine. Inhibition of AChE activity can lead to neurotoxicity. The known inhibitors include organophosphorous pesticides (OP), chemical warfare agents, drugs, and various phytochemicals.
A homogenous cell-based assay using the Amplite Colormetric acetylcholinesterase assay kit (AAT Bioquest, Sunnyvale, CA) was used to evaluate the chemicals in the Tox21 10K library that inhibit AChE activity. The assay uses 5, 5-dithiobis-(2-nitrobenzoic acid) (DTNB) to quantify the thiocholine produced from the hydrolysis of acetylthiocholine by AChE from the SH-SY5Y cells.
Tox21 Assay Protocol Summary:
For the cell-based AChE assay, 2,000 SH-SY5Y cells in 4 uL/well were dispensed into black, clear-bottom 1536-well plates using a Multidrop Combi dispenser (Thermo Scientific, MA). The assay plates were incubated overnight at 37 C to allow cells to attach to the wells, followed by the transfer of 23 nL of compound or DMSO (vehicle control) by a Pintool Station (Wako Automation, CA). The plates were incubated for 30 min at 37 C and 5% CO2, followed by the addition of 4 uL of detection cocktail solution (DTNB, acetylthiocholine) into each well using a Flying Reagent Dispenser (Beckman Coulter, CA) and then 90 min incubation at 37 C.
In general terms: In qHTS, concentration-response curves come from the screen itself.
On to `CNc1ccc([N+](=O)[O-])cc1`, for which the Potency result is “inactive”.
With `O=[N+]([O-])c1ccc(CO)cc1`, the Potency result was “inactive”.
Then `Cc1oc(-c2ccccc2)nc1CCC(=O)c1ccc(CC2SC(=O)NC2=O)cc1` (stereo not given), with “inactive”.
Under `COC(=O)C1=C(C)NC(C)=C(C(=O)OCC(C)=O)C1c1ccccc1[N+](=O)[O-]` (stereo not given) stands “inactive”; under `CCCCCC/C=C/C=O`, “inactive”.
On to `Nc1cc(S(=O)(=O)O)ccc1S(=O)(=O)O`, for which the Potency entry is “inactive”.
Under `CCCCCCCCCCCCCCCCCC(=O)OCC(O)CO` (stereo not given) stands “inactive”; under `NC(N)=S`, “inactive”.
Under `NCc1cccc(CN)c1` stands “inactive”; under `O=C(O)c1ccccc1C(=O)OCc1ccccc1`, “inactive”; under `CCOC(=O)/C=C\C(=O)OCC`, “inactive”.
On to `CCCCCCCCCOC(=O)CCCCC(=O)OCCCCCCC`, for which the Potency entry is “inactive”.
Take `CC1=C(C(=O)OC(C)C)C(c2cccc([N+](=O)[O-])c2)C(C(=O)OC2CN(C(c3ccccc3)c3ccccc3)C2)=C(N)N1` (stereo not given): the Potency entry was “inactive”.
Under `CCCC(C)C(=O)OCC` (stereo not given) stands “inactive”; under `CCCCCCCCCCCc1ccccc1`, “inactive”.
As to `CC(C)CCCCCCc1ccc(OCCOCCO)cc1`, the Potency entry was “inactive”.
Under `Cc1cc(C)c(C(=O)P(=O)(c2ccccc2)c2ccccc2)c(C)c1` stands “inactive”.
Regarding `O=C(O)C1=NN(c2ccc(S(=O)(=O)O)cc2)C(=O)C1`, the Potency entry was “inactive”.
Then `NC1CCCCC1`, with “inactive”.
Under `Nc1c(S(=O)(=O)O)cc(Br)c2c1C(=O)c1ccccc1C2=O` stands “inactive”; under `O=C(O)CN(CC(=O)O)CC(=O)O`, “inactive”.
On to `CCCCCCCCCCCC`, for which the Potency entry was “inactive”.
`CN(C)c1ccc(N=NS(=O)(=O)O)cc1`: the Potency result is “inactive”.
In the case of `O=C=NCC1CCCC(CN=C=O)C1` (stereo not given), the Potency result is “inactive”.
Turning to `CC(=O)Oc1ccc([N+](=O)[O-])cc1CCl`, the Potency entry was “inactive”.
Under `COc1ccccc1[N+](=O)[O-]` stands “inactive”.
Under `CCCCNc1ccccc1` stands “inactive”; under `CC(=O)c1ccc(O)c(C(N)=O)c1`, “inactive”.
For the compound `COc1ccc(C(=O)c2ccccc2)c(O)c1`, the Potency result is “inactive”.
Then `C[C@H]1[C@@H](c2ccccc2)NC(=O)N1C`, with “inactive”; and `Cc1cc(NC(=O)C(=O)O)cc(C)c1Oc1ccc(O)c2c1CCC2`, with “inactive”; and `CNCCC(Oc1ccccc1OC)c1ccccc1` (stereo not given), with “inactive”.
On to `OC1CCCCC1`, for which the Potency result is “inactive”.
Under `O=C1CCCCCCCCCCCCCC1` stands “inactive”; under `CCCN(C1CCN(C(=O)C2CCNCC2)CC1)[C@@H]1CCc2ccc(OC)cc2C1`, “inactive”; under `CC(=O)Nc1ccc2c(c1)Cc1cc(NC(C)=O)ccc1-2`, “inactive”.
Then `CC(C)=CC(=O)O`, with “inactive”; and `O=NN(CCCl)C(=O)NCCCl`, with “inactive”.
Then `COc1ccccc1N1CCN(CC(O)COc2cccc3ccccc23)CC1` (stereo not given), with “inactive”; and `OCC1CCCO1` (stereo not given), with “inactive”.
